In the library only some 12% were active in any assay of this set; here they are far more common.
PLK1 PBD inh: inhibitors of human PLK1 polo-box domain binding | P53350 | Plk1 PBD binding of FITC phosphopeptide, fluorescence polarization | Potency, µM, hits mostly inhibitors | hit rate 2.8% among 360,000 | AID 720504; further: series mostly up to about 57 µM; nearly all actives have a fitted effect of over 65% in size
Gal4-VP16 FLuc: counter-screen for ROR gamma inhibitors: Gal4-VP16 reporter | Drosophila S2 Gal4-VP16 UAS-luciferase, luminescence, 20 h | Potency, µM (titrated, usually from 53.6 µM), most hits filed as inhibitors | hit rate 3.5% among 310,000;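 further: Gal4-VP16 expression switched on by copper sulfate through the metallothionein promoter; nearly all actives have a fitted effect of over 50% in size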
RORg inh: inhibitors of mouse ROR gamma transcriptional activity; Potency, µM (doses to about 53.6 µM), most hits filed as inhibitors; hit rate 5.4% among 310,000; AID 2551; Drosophila S2 Gal4-RORgamma UAS-luciferase reporter, 20 h; P51450; further: nearly all actives have a fitted effect of over 60% in size
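In this cell-based reporter format, copper sulfate (700 uM final) drives Gal4–ROR gamma fusion expression from a metallothionein promoter in Drosophila Schneider cells; compounds preincubated 1 hr, reporter read after 20 hr at ambient temperature.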
ALDH1A1 block: blocks purified human ALDH1A1 activity | Potency, µM (highest dose often 75.3 µM), actives largely listed as inhibitors | Purified ALDH1A1, NADH fluorescence, propionaldehyde substrate | hit rate 7.3% among 220,000; active means well fitted inhibition curve with a large enough effect, not every such curve was filed as active; inconclusive means small, poorly fitted or top-dose-only effect, or another doubt; inactive means no such curve, though single readings can be large or run the other way
Target sequence (P00352 whole entry, looked up): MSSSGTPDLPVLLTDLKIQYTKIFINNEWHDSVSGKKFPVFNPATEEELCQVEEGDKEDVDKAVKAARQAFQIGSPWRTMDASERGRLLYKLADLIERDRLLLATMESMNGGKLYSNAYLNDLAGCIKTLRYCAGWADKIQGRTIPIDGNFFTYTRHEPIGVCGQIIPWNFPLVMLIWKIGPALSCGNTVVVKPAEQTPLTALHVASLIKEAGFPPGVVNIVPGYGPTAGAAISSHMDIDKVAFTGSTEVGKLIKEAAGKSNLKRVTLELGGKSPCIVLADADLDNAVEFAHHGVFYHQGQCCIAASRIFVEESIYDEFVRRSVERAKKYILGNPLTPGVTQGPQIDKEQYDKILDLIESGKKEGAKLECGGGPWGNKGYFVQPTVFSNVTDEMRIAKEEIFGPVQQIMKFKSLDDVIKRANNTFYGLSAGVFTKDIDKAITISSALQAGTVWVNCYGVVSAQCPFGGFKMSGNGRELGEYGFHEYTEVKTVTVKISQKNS
Sfp inh: inhibitors of Bacillus subtilis Sfp phosphopantetheinyl transferase; Q9F4F7; Biochemical Sfp PPTase activity, qHTS; Potency, µM, hits mostly inhibitors; hit rate 3.5% among 310,000;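 further: the enzyme is Sfp with the accession as filed and its product quenches rhodamine fluorescence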
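With Hepes-Na pH 7.6 buffer containing 10 mM MgCl2, Sfp (15 nM) modified BHQ-2-YbbR (12.5 uM) using rhodamine-CoA (5 uM). Two reads 30 minutes apart at 525/598 nm yielded each well's rate.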
Large screens that a line does not name were inactive; ! = repeats disagree. Unless noted, the call rests on the fitted dose curve; in most records, active means well fitted curve in the direction sought with a large enough effect; inconclusive means small, poorly fitted or top-dose-only effect, or another doubt; inactive means no such curve, though single readings can be large; an effect the other way counts as inactive or inconclusive.

COC(=O)c1ccccc1NC(=O)CSc1n[nH]c(-c2cccnc2)n1	PLK1 PBD inh 21µM
O=C(CN1CCN(S(=O)(=O)c2cc(C(F)(F)F)ccc2Cl)CC1)N1CCc2ccccc2C1	none (no result: Gal4-VP16 FLuc, RORg inh, ALDH1A1 block, Sfp inh)
COc1cc(/C=C2\SC(=S)N(C(C(=O)O)c3ccccc3)C2=O)ccc1O (configuration not stated)	Sfp inh inconclusive (no result: ALDH1A1 block)
Cc1ccc(F)cc1NC(=O)C1CC(=O)N(Cc2ccccc2)C1 (configuration not stated)	none (no result: Gal4-VP16 FLuc, RORg inh, ALDH1A1 block, Sfp inh)
CCCC(c1nnnn1Cc1cccs1)N1CCN(C)CC1 (configuration not stated)	PLK1 PBD inh inconclusive
Cc1cc(C)cc(NC(=S)N(CCN2CCCCC2)Cc2ccco2)c1	RORg inh 10µM
CC(C)c1ccc(/C=C2\SC(=O)N(CC(=O)NC3C=CS(=O)(=O)C3)C2=O)cc1 (configuration not stated)	Gal4-VP16 FLuc 4.5µM, RORg inh inconclusive (no result: ALDH1A1 block)
Cc1ccccc1NS(=O)(=O)c1ccc(S(=O)(=O)N2CCCC2)cc1	none (no result: Gal4-VP16 FLuc, RORg inh, ALDH1A1 block, Sfp inh)
Cc1ccc(C(=O)N/N=C\c2ccccc2[N+](=O)[O-])cn1	Gal4-VP16 FLuc inconclusive, RORg inh 10µM
COc1ccc(CCNC(=O)Nc2nc(CN)cs2)cc1OC	none (no result: Gal4-VP16 FLuc, RORg inh, ALDH1A1 block, Sfp inh)
CN(C)c1ccc(-c2nc3ccccc3n2C)cc1	PLK1 PBD inh 27µM, Gal4-VP16 FLuc inconclusive, RORg inh 4µM, ALDH1A1 block inconclusive, Sfp inh inconclusive
Cc1nc(CS(=O)(=O)c2ccccc2)cc(N2CCOCC2)n1	PLK1 PBD inh 3µM
Cn1c(NC(=S)Nc2ccccc2)nc2ccccc21	PLK1 PBD inh 23.8µM, Gal4-VP16 FLuc 1µM, RORg inh 0.501µM
COc1cccc(C(=O)/C=C/Nc2ccc(NC(C)=O)cc2)c1	RORg inh inconclusive, ALDH1A1 block inconclusive
CN1/C(=C\C(=O)c2ccco2)C(C)(C)c2ccccc21	Gal4-VP16 FLuc 10µM, RORg inh inconclusive, ALDH1A1 block inconclusive, Sfp inh inconclusive
CCN(CC)c1ccc(/C=N/NC(=O)c2nnn(-c3nonc3N)c2-c2ccc(C)cc2)cc1	Gal4-VP16 FLuc inconclusive, RORg inh 12.6µM (no result: ALDH1A1 block)
CCc1ccc2oc(-c3cc(N)ccc3O)nc2c1	Gal4-VP16 FLuc 4µM, RORg inh 2.5µM, ALDH1A1 block inconclusive
COC(=O)[C@]12CCCCC=C1N(Cc1cccc3ccccc13)C(=O)[C@H](CC(=O)N1CCSCC1)C2	none (no result: Gal4-VP16 FLuc, RORg inh, ALDH1A1 block, Sfp inh)
COC(=O)c1ccc(CNC(=O)COC(=O)CC23CC4CC(CC(Br)(C4)C2)C3)cc1	ALDH1A1 block 13µM
O=C(CSc1nnc(-c2ccc(Cl)cc2)n1Cc1ccco1)c1cccs1	RORg inh inconclusive, ALDH1A1 block inconclusive, Sfp inh 22.4µM
NC(=O)[C@@H]1CCNc2c(I)cc([N+](=O)[O-])cc2C(=O)N[C@@H](CO)C(=O)N[C@@H](Cc2ccc(O)cc2)C(=O)N1	none (no result: PLK1 PBD inh)
O=C(c1ccc(S(=O)(=O)Nc2cccc(C(F)(F)F)c2)cc1)N1CCN(c2ccccc2O)CC1	none (no result: Gal4-VP16 FLuc, RORg inh, ALDH1A1 block, Sfp inh)
CC1CC(C)CN(CCCNC(=O)c2ccc3c(c2)NC(=O)CS3)C1 (configuration not stated)	PLK1 PBD inh 29.9µM (no result: ALDH1A1 block)
CCN(CC)CCOC(=O)c1ccc(NC(=O)CSc2nnc(-c3cccs3)n2CC)cc1	none (no result: Gal4-VP16 FLuc, RORg inh, ALDH1A1 block, Sfp inh)
O=C(Nc1nncs1)c1cccc(S(=O)(=O)N2CCc3ccccc32)c1	PLK1 PBD inh 3.4µM
O=C(Nc1ccc(Cl)cc1)Nc1cnccn1	PLK1 PBD inh 30µM
COc1ccc(CCNC(=O)c2ccc(CNS(=O)(=O)c3ccccc3)cc2)cc1OC	ALDH1A1 block 2.51µM
COc1cccc(NC(=O)Nc2nnc([C@H]3C[C@H](O)[C@@H](CO)O3)s2)c1	none (no result: Gal4-VP16 FLuc, RORg inh, ALDH1A1 block, Sfp inh)
C=CC1=C(C(=O)O)N2C(=O)[C@@H](NC(=O)/C(=N\O)c3csc(N)n3)[C@H]2SC1 (stereo in doubt)	none (no result: Gal4-VP16 FLuc, RORg inh, ALDH1A1 block, Sfp inh)
c1c2c(cc3sc(N4CCCCC4)nc13)OCO2	PLK1 PBD inh inconclusive, Gal4-VP16 FLuc 11.2µM, RORg inh 10µM, ALDH1A1 block 22.4µM
COc1cccc(-c2nnc(-c3ccc(C(F)(F)F)cc3)o2)c1	none
Cc1cccc(C[C@H](C(=O)O)N2C(=O)c3ccc(C(=O)O)cc3C2=O)c1	none (no result: PLK1 PBD inh, ALDH1A1 block)
CCOC(=O)NNc1ccc2nonc2c1[N+](=O)[O-]	PLK1 PBD inh 8.4µM, Gal4-VP16 FLuc inconclusive, ALDH1A1 block 18µM, Sfp inh 20µM
CC1CCN(C(=O)CSc2nnc(-c3cc4ccccc4cc3O)n2Cc2ccco2)CC1	RORg inh inconclusive, ALDH1A1 block inconclusive, Sfp inh 28µM
O[C@@H]1CO[C@H]2C1OC[C@@H]2O (some centres not stated)	none (no result: PLK1 PBD inh, ALDH1A1 block)
CC(C)C(Nc1ccc(S(=O)(=O)N2CCOCC2)cc1[N+](=O)[O-])C(=O)O (configuration not stated)	ALDH1A1 block 1.3µM
COc1cc(-c2cc3nc(NCc4ccco4)ccn3n2)cc(OC)c1OC	none (no result: Gal4-VP16 FLuc, RORg inh, ALDH1A1 block, Sfp inh)
COc1ccc(N(CN2C(=O)c3ccccc3C2=O)C(=O)C(C)C)cc1	ALDH1A1 block 11.2µM
CCOC(=O)c1c(-c2ccccc2Cl)csc1NC(=O)c1cc(S(=O)(=O)N2CCOCC2)ccc1C	PLK1 PBD inh 11µM, ALDH1A1 block inconclusive, Sfp inh inconclusive
CC1CCC(C(C)C)C(OC(=O)Cn2c(-c3ccccc3)[n+](C)c3ccccc32)C1 (configuration not stated)	Gal4-VP16 FLuc 6.3µM, RORg inh inconclusive
O=C(N/N=C1\CC2CC=CC12)c1ccc(Br)cc1 (configuration not stated)	RORg inh 11µM
c1ccc(N2CCN(c3nc(-c4cccs4)nc4ccccc34)CC2)cc1	ALDH1A1 block inconclusive
CCOC(=O)c1cc2cc(OCc3ccccc3)ccc2nc1C	none (no result: ALDH1A1 block)
Cc1ccc(S(=O)(=O)Nc2cccc3cccnc23)c([N+](=O)[O-])c1	Gal4-VP16 FLuc 0.89µM, RORg inh 0.79µM (no result: ALDH1A1 block)
Cc1c(C(=O)N2CCCCC2C)sc2ncnc(N3CCc4ccccc4C3)c12 (configuration not stated)	ALDH1A1 block 7.9µM
COc1ccc(C(C#N)N2N=C(C)CC2c2ccccc2)cc1 (configuration not stated)	none (no result: ALDH1A1 block)
O=C1C2C3C=CC(C3)C2C(=O)N1/N=C/c1cn(Cc2ccc(F)cc2)c2ccccc12 (configuration not stated)	ALDH1A1 block 25µM
CCOC(=O)c1cccc(-n2c(C)cc(C=O)c2C)c1	ALDH1A1 block 11.2µM
O=C1C2C(C(=O)N1/N=C/c1ccc([N+](=O)[O-])o1)C1C=CC2C12CC2 (configuration not stated)	Gal4-VP16 FLuc 20µM, RORg inh inconclusive, ALDH1A1 block inconclusive
OC(c1cccc(Cl)c1)c1nc(/C=C/c2ccc(C(F)(F)F)cc2)cs1 (configuration not stated)	none (no result: Gal4-VP16 FLuc, RORg inh, ALDH1A1 block, Sfp inh)
CCOC(=O)CNC(=O)c1cc(C)oc1C	Gal4-VP16 FLuc inconclusive, RORg inh inconclusive, ALDH1A1 block 0.063µM (no result: PLK1 PBD inh)
C=CCOc1cccn2c(N(C=O)Cc3ccc(OC)cc3)c(CC)nc12	none (no result: Gal4-VP16 FLuc, RORg inh, ALDH1A1 block, Sfp inh)
CC1CCCCN1C(=O)COc1ccccc1F (configuration not stated)	PLK1 PBD inh 27µM

Screens deposited in PubChem BioAssay by National Center for Advancing Translational Sciences (NCATS).
